# Inconclusive results are not listed. Entries that show only a call come without a potency. Calls of active or inactive are those of the source. Calls follow the shape of the dose curve; as a rule, active = well fitted curve in the direction sought with a large enough effect; inconclusive = small, poorly fitted or top-dose-only effect, or another doubt; inactive = no such curve, though single readings can be large; an effect the other way counts as inactive or inconclusive.
# Legend:
# [1] = tested on: Tov112D; experiment: Primary qHTS to identify gynecologic anti-cancer compounds using libraries of approved drugs and bioactive compounds (AID 1345084); settings: Gynecologic cancer cell panel viability, ATPlite luminescence, 48 h; series mostly up to 57.5 µM; also: nearly all actives have a fitted effect of over 55% in size
# In short: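 Five-concentration response, 48 h; readout is ATP-driven luciferase luminescence.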
# [2] = qHTS assay to identify inhibitors of the type 1 interferon - major histocompatibility complex class I in skeletal muscle: Counter screen cell viability and HiBit confirmation (AID 1347412); settings: iHSKM muscle cells + IFN-b, HiBiT or CellTiter-Glo, 24 h; also: nearly all actives have a fitted effect of over 60% in size
# In short: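 Duplicate plates, pinned identically: one read for HiBiT-tagged endogenous HLA-B luminescence, the other for ATP-content viability via CellTiter Glo. Cells were genome-engineered human myoblasts given 4 ng/ml IFN-b; compounds 12-pt, 1:3 from 46 uM final; 24 hr exposure.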
# Potency is read from the fitted curve at half-maximal effect.
smiles,measurement,setting,value
CN1CCN(C2CCN(C(=O)Nc3cc(Oc4ccc(NC(=O)C5(C(=O)Nc6ccc(F)cc6)CC5)c(F)c4)ccn3)CC2)CC1,Potency,[1],inactive
same,Potency,[2]; HiBiT,4.97 µM (active)
same,Potency,[2]; Viability,14 µM (active)
CNS(=O)(=O)c1ccccc1Nc1nc(Nc2ccc(N3CCN(C)CC3)cc2OC)ncc1Br,Potency,[1],12.6 µM (active)
O=C(CN1C2=NCCN2c2ccccc21)c1ccc(-c2ccccc2)cc1,Potency,[1],inactive
C=C(NC(=O)C(=C)NC(=O)c1csc(C2=NC3c4csc(n4)C4NC(=O)c5csc(n5)C(C(C)(O)C(C)O)NC(=O)C5CSC(=N5)/C(=C/C)NC(=O)C(C(C)O)NC(=O)c5csc(n5)C3(CC2)NC(=O)C(C)NC(=O)C(=C)NC(=O)C(C)NC(=O)C(C(C)CC)NC2C=Cc3c(C(C)O)cc(nc3C2O)C(=O)OC4C)n1)C(N)=O (configuration not stated),Potency,[1],inactive
COc1cc2c(cc1OC)CN(C(=O)/C=C/c1c(-c3ccccc3)n(C)c3ncccc13)CC2,Potency,[1],inactive
CN(C)C(=O)NC1(c2ccccc2)CCN(CCC[C@]2(c3ccc(Cl)c(Cl)c3)CCCN(C(=O)c3ccccc3)C2)CC1,Potency,[1],inactive
CC(C)C[C@@H]1NC(=O)[C@@H](Cc2ccccc2)NC(=O)C(CCCCCC(=O)C2CO2)NC(=O)[C@@H]2CCCCN2C1=O (some centres not stated),Potency,[1],inactive
COc1ccc(C2=NC(c3ccc(Cl)cc3)C(c3ccc(Cl)cc3)N2C(=O)N2CCNC(=O)C2)c(OC(C)C)c1 (configuration not stated),Potency,[1],inactive
Cn1cc(-c2ccc3c(c2)CCN3C(=O)Cc2cccc(C(F)(F)F)c2)c2c(N)ncnc21,Potency,[1],inactive
CNC(C)C(=O)NC(C(=O)N1CCCC1C(=O)Nc1snnc1-c1ccccc1)C1CCCCC1 (configuration not stated),Potency,[1],inactive

# Source: PubChem BioAssay (NCATS)
